Screening data from PubChem.
Only some compounds are listed: those with a hit (about 2.8% of all), similar ones and a draw of the others.
HIF-2a block – inhibitors of HIF-2a; 360,000 tested, 0.72% active; 786-0 RCC cells HIF-2a reporter, luciferase luminescence, overnight; inhibition, % at 18.8 µM;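 active means inhibition of the luminescence signal of 40% or more relative to plate controls, in a single-dose primary screen at 18.75 µM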
CF NFkB inh – blocks PAF-induced NF-kB reporter in cystic fibrosis cells; KKLEB NF-kB-GFP reporter, GFP fluorescence overnight; inhibition, % at 5 µM; 360,000 tested, 0.86% active; AID 588850;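 active means at least 50% inhibition at 5 µM, scaled per plate between neutral and stimulator controls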;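 further: PAF is a Pseudomonas aeruginosa culture filtrate used as stimulus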
B2AR ag – agonists of human beta-2 adrenergic receptor inducing internalization; P07550; Am2.2-beta2AR cells, FAP receptor internalization, flow cytometry; response, % (test concentration not listed); 340,000 tested, 0.43% active;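 active means response above a set limit, near 3 SD of response in nonfluorescent compounds, cut at about 42% in these data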
Target sequence (P07550 whole entry, looked up): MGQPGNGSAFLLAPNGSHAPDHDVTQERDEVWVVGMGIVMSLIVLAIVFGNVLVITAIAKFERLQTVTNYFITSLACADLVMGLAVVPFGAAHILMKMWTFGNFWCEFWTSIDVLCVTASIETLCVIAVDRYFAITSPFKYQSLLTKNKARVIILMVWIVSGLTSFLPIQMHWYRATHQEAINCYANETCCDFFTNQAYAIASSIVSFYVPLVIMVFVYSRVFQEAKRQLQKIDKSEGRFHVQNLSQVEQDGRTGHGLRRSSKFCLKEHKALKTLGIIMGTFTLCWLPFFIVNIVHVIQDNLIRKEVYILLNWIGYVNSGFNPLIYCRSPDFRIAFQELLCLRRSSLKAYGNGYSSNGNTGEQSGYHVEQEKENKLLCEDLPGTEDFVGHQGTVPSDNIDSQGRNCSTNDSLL
Peg3 promoter – reduces Peg3 promoter-driven luciferase expression in HeLa; HeLa PEG-Prom luciferase reporter, luminescence, overnight; inhibition, % at 20 µM; 360,000 tested, 1.7% active; AID 588405;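 active means inhibition of at least 50% at 20 µM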
KKLEB tox – counter-screen for CF NF-kB inhibitors: cytotoxicity; KKLEB CF airway cells viability, ATPlite luminescence, overnight; stronger effect = lower value; cells stimulated with P. aeruginosa culture filtrate; activity change (cytotoxicity), % at 5 µM; 360,000 tested, 0.36% active; AID 602141;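 active means corrected activity change at or below -50% at 5 µM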
MITF TRPM1 inh – inhibitors of MITF-driven TRPM1 promoter in melanoma cells | 330,000 tested, 0.83% active | SK-MEL-5 TRPM1 promoter luciferase, 24 h | inhibition, % at 12.5 µM | AID 488899;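 active means mean inhibition across replicates of 60% or more, whatever share of single replicates reaches that level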
Hits are given with their value; 0 = inactive; ? = inconclusive; - = no result shown.

SMILES	HIF-2a block	CF NFkB inh	B2AR ag	Peg3 promoter	KKLEB tox	MITF TRPM1 inh
CCC(C)[C@H]1CNC(=O)C(=O)N1CCc1cccc(F)c1 (stereo partly specified)	0	-	-	-	-	-
O=C(Nc1nc(-c2ccccn2)cs1)c1cc(Cl)ccc1[N+](=O)[O-]	0	0	0	0	0	79
O=C(Nc1ccc(Cl)cc1)Nc1nnc(-c2ccncc2)s1	0	84.0	0	63.8	-89.2	0
COc1ccc(-n2sc3ccccc3c2=O)cc1	0	63	-	0	0	-
C=CCn1c(SCC(=O)Nc2sccc2C(N)=O)nc2sc(CC)cc2c1=O	0	0	0	57	0	0
Cc1c(C(=O)Nc2ccc(F)cc2)oc2ccc(S(=O)(=O)N3CCC4(CC3)OCCO4)cc12	0	0	0	55.4	0	0
C/C(=N\NC(=O)c1nnn(-c2nonc2N)c1CN(C)c1ccccc1)c1ccccn1	0	0	0	67.6	0	0
O=C(CC[C@H]1O[C@@H](n2ccc(=O)[nH]c2=O)[C@H](O)[C@@H]1O)NCC(c1ccccc1)c1ccccc1	0	0	-	0	0	-
CC(C)(C)C1CCc2c(C(=O)N/N=C/c3cccs3)csc2C1 (stereo unspecified)	0	0	94	0	0	0
CC12CCC(=O)C=C1C(F)CC1C2C(O)CC2(C)C1CCC2(O)C(=O)CO (stereo unspecified)	0	76.3	0	0	0	0
CCOC(=O)C(CC1=CS(=O)(=O)c2ccc(Cl)cc21)(NC(C)=O)C(=O)OCC	0	0	-	0	0	-
CC1(C)Oc2ccc3ccc(=O)oc3c2C[C@H]1O[C@@H]1O[C@H](CO)[C@@H](O)[C@H](O)[C@H]1O	0	0	0	0	0	0
C[C@@H]1CN([C@H](C)CO)C(=O)CCCn2cc(nn2)CO[C@H]1CN(C)S(=O)(=O)c1ccccc1F	0	0	-	0	0	-
Fc1ccccc1COc1ccc(Br)cc1CNCc1cccnc1	0	0	0	0	0	0
COc1ccc(CNC(=O)C(c2cccs2)N(Cc2ccco2)C(=O)Cc2cccs2)cc1 (stereo unspecified)	0	0	0	57.2	0	0
Cc1nn(-c2ccccn2)c2c1-c1nc(N3CCOCC3)ncc1CC2	0	0	0	0	0	0
COc1ccc(C2C3=C(CC(C)(C)CC3=O)N(CCN3CCOCC3)C3=C2C(=O)CC(C)(C)C3)cc1	0	0	0	0	0	0
CC1(C(=O)N2CCCCC2)CCN1C(=O)C1(c2ccccc2)CC1 (stereo unspecified)	0	0	-	0	0	-
CCCN(C)C1CN(Cc2cn(Cc3cc(C)cc(C)c3)nn2)S(=O)(=O)C1 (stereo unspecified)	0	-	-	-	-	-
O=C(Nc1ccc(N2CCCC2)cc1)c1cccc(-c2cc3ccccc3oc2=O)c1	0	0	57	0	0	0
CC(=O)OCC(=O)[C@@]1(O)CC[C@H]2[C@@H]3CCC4=CC(=O)C=C[C@]4(C)[C@@]3(Cl)[C@@H](Cl)C[C@@]21C	0	64.6	0	0	0	0
CCCCCCCCCCCC(=O)NC(C(=O)O)C(O)c1ccccc1 (stereo unspecified)	0	0	0	0	0	0
CC/C(=N/Nc1cccc(Cl)c1)c1cnnc(SC)n1	0	0	0	0	0	0
O=C(COc1ccccc1)N=C1SC2CS(=O)(=O)CC2N1c1cccc(F)c1 (stereo unspecified)	0	0	47.9	0	0	0
CCc1ccc(S(=O)(=O)/N=C2\C=C(Nc3ccc(O)cc3)C(=O)c3ccccc32)cc1	69	99	45	104	-88	100
SMILES	HIF-2a block	CF NFkB inh	B2AR ag	Peg3 promoter	KKLEB tox	MITF TRPM1 inh
Clc1ccc2nc(N3CCNCC3)nc(-c3ccccc3)c2c1	0	0	0	101.2	0	0
Fc1ccccc1-c1ccc(/C=N/Nc2nc3ccccc3[nH]2)o1	0	0	0	0	-55.2	0
CC(=O)C1=CCC(c2cccc3ccccc23)N(S(=O)(=O)c2ccc(C)cc2)C1 (stereo unspecified)	0	0	-	0	0	-
CCc1cc(-c2[nH]ncc2-c2ccc3c(c2)OCO3)c(O)cc1O	0	85	0	69	0	0
N#CNC(=Nc1cccc(F)c1)SCc1ccccc1F	0	0	0	74	0	0
COc1ccc(-c2[nH]ncc2/C=C(/C#N)C(=O)NC2CCCCCC2)cc1	0	0	0	50.2	0	0
O=c1cc(-c2cccc(F)c2)oc2ccccc12	0	0	0	0	0	0
Cc1cccnc1C(NC(=O)C1CCN(CCCc2ccccc2)CC1)c1ccc(Cl)cc1 (stereo unspecified)	0	0	-	0	0	-
Cc1ccccc1N(Cc1cc(=O)[nH]c2ccccc12)C(=O)C(C)C	0	0	0	0	0	0
CCN(CC)CCNc1cc(C)nc2c1C(=O)C(=O)C=C2N1CCCCC1	0	0	0	74.3	0	0
Cc1ccc(NS(=O)(=O)c2cc(NC(=O)c3ccc4c(c3)NC(=O)CS4)ccc2Cl)c(C)c1	0	0	0	52	0	0
c1ccc(-c2cc(NCCN3CCCCC3)c3ccccc3n2)cc1	0	0	0	101	0	0
COc1cc(NC(=O)c2ccc([N+](=O)[O-])o2)ccc1NC(=O)c1ccco1	0	0	0	57	0	84
N#C/C(=C\c1c(Cl)cccc1Cl)c1nc2ccccc2[nH]1	0	0	56	0	0	0
C#CCOCCOCCOCCNc1nc(N2CCN(C(=O)CCCCCCCCCCNC(=O)Cn3cc(CCCCCN)nn3)CC2)nc(N2CCN(C(=O)CCCCCCCCCCNC(=O)[C@@H]([C@H](C)O)n3cc(C)nn3)CC2)n1	0	0	55	0	0	0
COC(=O)c1c(N2C(=O)[C@H]3[C@@H](C2=O)[C@]2(C(=O)Nc4c(C)cccc42)N2CCC[C@@H]32)sc(C)c1C	0	0	0	56	0	0
CCOc1ccc2nc3cc(NCc4ccc(OC)cc4)ccc3c(N)c2c1	0	0	0	93	0	?
Clc1ccc2c(N/N=C/c3ccc(Br)cc3)ccnc2c1	0	0	61	105	0	0
COc1ccc(S(=O)(=O)N(C)C[C@H]2OCc3cnnn3CCCC(=O)N([C@H](C)CO)C[C@@H]2C)cc1	0	0	-	0	0	-
O=C(O)CNC(=O)C(c1ccccc1)c1ccccc1	0	0	0	0	0	0
CCc1nc(Nc2ccc3c(c2)OCCO3)c2oc3ccccc3c2n1	0	0	0	69.2	0	0
Cc1ccc(C(=O)Nc2nc(-c3ccccn3)cs2)o1	0	0	0	0	0	0
COc1ccc(S(=O)(=O)N2CCCCCC2)cc1C(=O)OCc1cccc(OC)c1OC	0	0	0	51	0	0
CCOC(=O)N1CCN(C(=O)C[C@@H]2C[C@@]3(C(=O)OC)CCCCC=C3N(Cc3ccccc3)C2=O)CC1	0	-	-	-	-	-
COc1cc(OC)c(NC2=CC(=O)C(=O)c3ccccc32)cc1Cl	0	85	0	0	0	99
N=c1n(CCCOc2ccc(Br)cc2)c2ccccc2n1CC(N)=O	0	0	0	60	0	0
O=C(NC(c1ccccc1)c1ccc2ccccc2n1)C1CCN(Cc2cccc(C(F)(F)F)c2)CC1 (stereo unspecified)	0	0	-	0	0	-
COc1ccc(/C=N/NC(=O)c2ccc(Cl)cc2)cc1Cn1cc(Cl)cn1	0	0	0	0	-51	0
C(=N\Nc1nc(-c2cccnc2)nc2ccccc12)/c1ccccc1	0	0	0	0	0	-
